Screening data as filed in PubChem BioAssay.
Compounds with a hit are over-represented: about 4.5% of the library has one in this group of screens.
NR3A LBD binder: modulators (binders) of human NR3A ligand-binding domain. NR3A LBD differential scanning fluorimetry, Tm shift; 0% = protein alone, 100% = glycine-bound protein. Tm shift relative to glycine control, % at 25 µM. 340,000 tested, 2.5% active. AID 1259313;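 active = melting temperature shift of at least 10% of the positive control shift, at one fixed dose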
ZTA counter: ZTA (EBV) inhibition in EBNA-1 counter-screen. ZTA-DNA binding, fluorescence polarization. inhibition, % at 11 µM. 320,000 tested, 0.15% active. AID 2234; in the data active = inhibition above about 33%
Target sequence (P03206 whole entry, looked up): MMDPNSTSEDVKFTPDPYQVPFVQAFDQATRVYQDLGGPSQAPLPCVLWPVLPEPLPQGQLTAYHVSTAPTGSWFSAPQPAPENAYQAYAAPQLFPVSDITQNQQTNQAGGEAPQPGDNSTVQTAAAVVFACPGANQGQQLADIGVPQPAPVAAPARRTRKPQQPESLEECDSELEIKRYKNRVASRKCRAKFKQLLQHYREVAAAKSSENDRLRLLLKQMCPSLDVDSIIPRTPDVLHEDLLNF
EBNA-1 inh: blocks EBNA-1 binding to DNA; EBNA-1 DNA binding, fluorescence polarization; inhibition, % at 14.8 µM; 300,000 tested, 0.34% active; AID 1950; in the data active = inhibition above about 28%
dFosB act: activators of mouse delta FosB homodimer. 340,000 tested, 0.99% active. purified delta FosB, TAMRA-CDK5 oligo fluorescence polarization; percent of positive-control signal above neutral wells. P13346. activation, % at 25 µM;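 active = mean activation above about 17%, with every replicate also reaching it, limit read from the data, passing the limit was not always enough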
Rpn11 block: inhibitors of human proteasome Rpn11; inhibition, % at 20 µM; O00487; 360,000 tested, 0.59% active; AID 588493; human 26S proteasome, Ub4-pepOG fluorescence polarization; 20S core pre-blocked with epoxomicin;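 active = inhibition at 20 µM, scaled to each plate's controls, above about 33%, limit read from the data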
Target sequence (O00487 whole entry, looked up): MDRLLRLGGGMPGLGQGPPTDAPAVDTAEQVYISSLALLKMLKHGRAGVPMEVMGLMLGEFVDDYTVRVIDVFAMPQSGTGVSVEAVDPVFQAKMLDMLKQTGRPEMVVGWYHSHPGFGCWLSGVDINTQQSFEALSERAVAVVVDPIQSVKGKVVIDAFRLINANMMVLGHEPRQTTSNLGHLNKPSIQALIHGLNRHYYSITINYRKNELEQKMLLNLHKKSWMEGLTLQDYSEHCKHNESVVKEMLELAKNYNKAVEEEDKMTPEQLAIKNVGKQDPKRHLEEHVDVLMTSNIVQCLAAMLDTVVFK
TPT1 inh: C. albicans TPT1 enzyme inhibition; recombinant caTPT1, FP RNA substrate dephosphorylation; inhibition, % at 5 µM; 300,000 tested, 0.81% active; AID 1962;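 active = inhibition above the mean of all tested compounds plus 3 SD, set per screening campaign, cut at about 24% in these data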;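 note: plate controls were DMSO alone for no effect and ferristatin control at 100 nM for full effect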
* = called active by the depositor; x = no result shown.

SMILES	NR3A LBD binder	ZTA counter	EBNA-1 inh	dFosB act	Rpn11 block	TPT1 inh
O=S(=O)(c1ccccc1)N1CCN(Cc2ccccc2C(F)(F)F)CC1	4	-4	-4	7	-2	5
Cc1ccc(NC(=O)CN2C(=O)N/C(=C/c3ccc(N4CCOCC4)cc3)C2=O)cc1	-4	-3	-1	-2	12	9
CC(C(=O)Nc1ccc(O)cc1C(=O)O)N1C(=O)/C(=C\c2cccs2)SC1=S (stereo not given)	9	17	4	-16	12	0
CCN1C(=O)/C(=C\c2ccncc2)SC1=Nc1ccc(C)c(C)c1	13*	7	1	-3	-2	1
C#CCOCCOCCOCCNc1nc(N2CCN(C(=O)CCCCCCCCCCNC(=O)[C@H]([C@@H](C)CC)n3cc(CCCCCN)nn3)CC2)nc(N2CCN(C(=O)CCCCCCCCCCNC(=O)[C@H](CCCCN)n3cc(CCCC(=O)O)nn3)CC2)n1	22*	29	3	-31	0	-1
CCOC(=O)C1CCN(CC(O)COCc2ccccc2)CC1 (stereo not given)	14*	-13	-10	1	-1	0
CCC(NC(=O)COc1cc2c(c3oc(=O)c(C)c(C)c13)CCC(C)(C)O2)C(=O)O (stereo not given)	-1	-2	-6	-3	-4	-1
COc1ccc(C)cc1NS(=O)(=O)c1ccc(NC(=O)CN(c2cc([N+](=O)[O-])ccc2C)S(C)(=O)=O)cc1	20*	-13	-10	-7	2	-6
O=C(Nc1cccc([N+](=O)[O-])c1)c1cc(S(=O)(=O)N2CCOCC2)cs1	22*	5	-9	-14	-4	-5
C/C(N)=C(/C#N)C(=O)CSc1nnc(COc2cc(C)ccc2C)o1	-1	53*	38*	-4	-5	0
C=CCNC(=O)C1CC(=O)N(c2ccc(OCC(=O)Nc3cccc(OC)c3)cc2)C1 (stereo not given)	1	-6	1	-4	0	-1
O=C(NC(Cc1c[nH]c2ccccc12)C(=O)Nc1ccc(F)c([N+](=O)[O-])c1)c1cccs1 (stereo not given)	5	3	-3	0	1	-2
COc1ccc(C=O)cc1Cn1ccnc1C	-1	26	4	-8	-4	0
Cc1nn(-c2ccccc2)c(Cl)c1/C=N/NC(=O)c1ccccc1NS(=O)(=O)c1cccs1	16*	-14	6	0	11	-3
COC(=O)C(CC(=O)c1ccc(Cl)cc1)c1ccc(C)cc1 (stereo not given)	15*	-4	-4	-2	-2	-10
C=CCN(c1ccccc1OC)S(=O)(=O)c1cccc(C(=O)OCC(=O)c2c[nH]c3ccccc23)c1	29*	-1	8	4	6	1
CC(C)n1c(O)c(/C=C2\C=NN=C2c2ccccc2)sc1=S	11*	-2	-10	8	8	1
O=C(CN1CCN(c2ccc(O)cc2)CC1)Nc1cc([N+](=O)[O-])ccc1Cl	-3	8	-1	-2	1	1
O=C(c1ccccc1)c1ccc(OCCn2cnc3ccccc3c2=O)cc1	0	-10	-1	2	0	-8
O=C(OCc1csc(Nc2ccccc2)n1)c1ccc(Cl)cc1	11*	-1	-10	7	22	0
O=C1CC(N(CCc2ccccc2)C(=S)Nc2cc(Cl)ccc2Cl)C(=O)N1c1c(Cl)cccc1Cl (stereo not given)	16*	-1	-7	10	0	3
CC(C)OC(=O)c1cc(C(=O)c2cc(F)ccc2O)coc1=N	-7	-9	0	-9	-2	0
Cc1cc(=O)[nH]c(SCC(=O)Nc2ncc(S(=O)(=O)c3ccc([N+](=O)[O-])cc3)s2)n1	-3	1	2	-3	-2	-8
O=C(N/N=C/c1c[nH]c2ccccc12)c1ccccc1	18*	-15	-8	-2	0	-4
Cc1cc(S(=O)(=O)N2CCCC2C(=O)N2CCOCC2)c(C)cc1Cl (stereo not given)	58*	1	0	-4	-2	-5
SMILES	NR3A LBD binder	ZTA counter	EBNA-1 inh	dFosB act	Rpn11 block	TPT1 inh
COc1ccc(Cn2nnnc2C(c2ccccc2Cl)N2CCC(C(N)=O)CC2)cc1 (stereo not given)	-4	-7	-12	-4	2	0
COc1ccc(-c2cc(C(=O)N3CCN(c4ccc(F)cc4)CC3)no2)cc1OC	-1	21	8	-5	3	-1
O=C(C[n+]1ccc2ccccc2c1)c1cccc2ccccc12	2	-21	5	-3	3	-2
O=C(COc1cc(Cl)c(Cl)cc1Cl)NC(=O)Nc1ccc2c(c1)OCCO2	19*	11	4	-1	3	-2
O=C(/C=C/c1ccc(Cl)c([N+](=O)[O-])c1)Nc1ccc(NC(=O)c2ccco2)cc1	33*	x	x	13	-4	x
CNC(=O)C[C@H]1C(=O)N(CCc2ccccc2)C[C@@H]1CSC	x	x	x	x	-2	x
O=C(Nc1ccc(F)cc1F)c1ccc2c(=O)n3c(nc2c1)CCC3	2	x	x	-9	-11	x
Cc1[nH]c(C)c(S(=O)(=O)N2c3ccccc3CC2C)c1C(=O)N1CCCCC1 (stereo not given)	-1	-10	-2	-7	-2	1
CC(OC(=O)CCCCCN=C1NS(=O)(=O)c2ccccc21)C(=O)Nc1cc(Cl)cc(Cl)c1 (stereo not given)	18*	-3	1	-1	4	4
CCOc1ccc(NC(=O)CN(C)c2ccc(S(=O)(=O)N(C(C)C)C(C)C)cn2)cc1OCC	17*	14	3	0	4	0
COP(=O)(CC(=O)c1ccccc1)CC(=O)c1ccccc1	-1	-8	0	-7	0	-4
Cc1cc(C(=O)N/N=C/c2cccs2)no1	-3	-18	-5	-13	-3	-4
CNC(=O)Cn1ncc2c3ccccc3n(C)c2c1=O	1	8	12	2	-3	-2
COC(=O)C(Cc1ccc(O)cc1)NC(=O)C1CCN(S(=O)(=O)c2ccc(C)cc2)CC1 (stereo not given)	-1	-8	-5	-14	-4	0
O=C(CSc1nc(-c2ccccc2)nn1C(=O)c1ccccc1)Nc1cccc([N+](=O)[O-])c1	13*	-4	-6	-5	5	-6
O=C(C[C@H]1C[C@H](C(=O)N2CCOCC2)[C@@]2(CCC3CCCC3)c3[nH]c4cc(-c5ccco5)ccc4c3CCN2C1=O)NCCc1ccccn1	-1	x	x	-13	11	x
CCN(CC)c1ccc(/C=N/NC(=O)c2c(-c3ccccc3)noc2C)cc1	-10	10	3	-3	-2	3
N#C/C(=C/c1ccc(N2CCOCC2)o1)C(=O)Nc1ccccc1	1	x	x	2	x	x
CC(=O)Nc1ccc(NC(=O)CS(=O)(=O)Cc2ccccc2)cc1	13*	5	0	-5	-6	-2
O=c1[nH]cc(S(=O)(=O)N2CCOCC2)c(=O)[nH]1	0	-2	-4	-1	0	-1
COc1ccc(CN2CCNC(=O)C2CC(=O)N2CCCO2)c(OC)c1 (stereo not given)	-2	20	7	7	8	-1
N#Cc1c(NC(=O)CN2C(=O)c3ccccc3C2=O)oc(-c2ccccc2)c1-c1ccccc1	17*	-2	-2	-5	6	1
Cc1cccc(NC(=O)CN2C(=O)N/C(=C/c3ccc(C)o3)C2=O)c1	-13	4	-1	-8	39	21
